Measured values taken from the supplement of paper PMC11417369.
± gives the standard deviation of the averaged measurements. The full ranking holds about 25,000 sequences; the median of “ln(normalized median fluorescence intensity)” is about 10, and the highest 2% start at about 12. Many of the other results were omitted from the sample, so the highest values are more common in it than they were.

These sequences were tested on PfAP2-G AP2 domain (GST-tagged) (assay: gcPBM binding intensity (ln(normalized median fluorescence intensity)); higher = stronger DNA binding).
Outline: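 DNA-binding domains from P. falciparum, fused to GST and produced in E. coli, were put on an Agilent 4 × 180k double-stranded probe array for 1 h in 1× PBS holding 1% milk, 0.2 mg/ml BSA, 0.5% salmon testes DNA and 0.03% Triton X-100. Probes were primer-extended, 36 bp long and drawn from intergenic genomic regions, with negative controls included. After Alexa488 anti-GST antibody detection and a 488 nm scan, binding intensity was set as the highest Masliner-normalised natural-log median intensity across replicate spots of either probe orientation.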

Sequence | gcPBM binding intensity (ln)
ATATACTATATTTTAACACACAAAAAAAAAAAATAT [CACACA_site1091] | 9.985 ± 0.035
AAAATATTTAATAGAAGTACACATGTATATATACAT [XGTACX_site8942] | 11.6 ± 1.2
AAAATATATATATATATATATATATGTATACTCCTA [XGTACX_negctrl_site312] | 10 ± 0.29
TAAAATATACAAATTTGTACATATATATGTATGTAT [XGTACX_site1127] | 10.9 ± 0.38
TATATTTACATTGTAACACACATGAAATATATATAT [CACACA_site61] | 9.93 ± 0.2
AATAATACACAATTTTGTACGTATTTAAAATATATT [XGTACX_site45] | 11.3 ± 0.87
TTAGCTACACGCTAATGTACACAAATACAAAGAAAA [XGTACX_site3993] | 11.4 ± 0.71
TTTATATATTTTAGGAGTACATTAAATTATACCTTA [XGTACX_site5600] | 11.5 ± 0.89
ATAATATAATAAACGTGTACACAATTAAATTATTAT [XGTACX_site3491] | 11.8 ± 0.76
TTTTTAAAACATCACTGTACCCGTTATGGTGAACAT [XGTACX_site3483] | 11.7 ± 1.2
TCATAGTATAAACACACACACACACCCATATATATA [CACACA_site8512] | 10.2 ± 0.3
ACAGATATACATAAAAAAAAAATAATTTTACATATA [CACACA_negctrl_site929] | 9.765 ± 0.049
TTTTATTTACACAGTGGTACTATTAAAAATTAATGA [XGTACX_site6737] | 11 ± 0.7
TAGTATTATTTTTTTTGTACATATAAATGTAAAATA [XGTACX_site5282] | 11 ± 0.71
TATTTTTTTTTTTTTTTTTTTACCTTTCCACTCAAA [CACACA_negctrl_site1454] | 9.84 ± 0.34
CTATTAATGTACTCTACACACATATAAGAGGACATT [CACACA_site471] | 11.6 ± 0.86
CGCAACGTGAAAATACGTACACATACATTTTTATAT [XGTACX_site330] | 11.7 ± 0.85
GTATAACTTTTGCGCGTACACACATTTATCCTCTTT [CACACA_site208] | 11.7 ± 0.86
TCAGAGTGAAGTTATACACACATGGTTTTTTTTTTT [CACACA_site2116] | 9.875 ± 0.021
TATATAAACCCACCTACACACACAACGTAAATGCAT [CACACA_site8702] | 10.2 ± 0.14
ATTCTAAATTAAAATACACACATATATACATAATAT [CACACA_site2792] | 9.985 ± 0.021
AATTTTGTTAAAAGGACACACAATTCAATATATTAA [CACACA_site647] | 11.1 ± 0.73

Sequence | gcPBM binding intensity (ln)
AAGAAAATTAAATTAACACACATAAATATATATATA [CACACA_site1664] | 9.85 ± 0.28
TATTTACATTTTAGTAGTACATATATGTATATATAT [XGTACX_site6839] | 11.3 ± 0.79
AAAACAAATGAGTACACACACATAAAAATTGAAAAT [CACACA_site199] | 11.5 ± 0.9
CATATACACGAACACACACACATATATATATATATA [CACACA_site4437] | 10.5 ± 0.68
TGTATAAATAAATGCGTACACACTAATAAAAAAAAA [CACACA_site858] | 11.6 ± 0.8
AAATAATATATATACACACACACATATATATATACA [CACACA_site554] | 10.03 ± 0.028
ATTTTATTTTTGTGCACACTGATAAATTGAAAAGAG [CACACA_site2948] | 10.8 ± 0.57
TAACTACTAGAAAAAACACACAAAAAGTAAATATAT [CACACA_site2740] | 10.045 ± 0.007
CAAAAATAATTTAGGTGTACAAATTTGACAAAAAAA [XGTACX_site188] | 11.7 ± 0.59
ATACGAAAAAAAAAAAGTACACAAAAATATCTACAT [XGTACX_site2051] | 11.7 ± 1.1
ATATATTGAACATATTGTACATTTTGTTAATATTTT [XGTACX_site7622] | 10.7 ± 0.43
TATATGCACTTAATATGTACACAAAAAAAAAAAAAA [XGTACX_site6199] | 11.5 ± 1.2
AATTATTCTATATATTGTACATGTTTGTTTTTTTTT [XGTACX_site3130] | 10.9 ± 0.42
TATAAAATATAAATTTGTACATATAAAATATTTTAT [XGTACX_site7462] | 10.8 ± 0.53
AAATTATATATGATGTGTACATAAATATATACACAT [XGTACX_site8761] | 11.4 ± 0.83
AGTTTCCATATGAGGTGTACATATATAATTTATTAT [XGTACX_site2369] | 11.6 ± 0.71
AGTTTATATTATTAAAGTACATATATATATTCTTAA [XGTACX_site3164] | 11.1 ± 0.76
TACGTATTTTAATATTTACACACTTATTTTTTATAT [CACACA_site7924] | 10.2 ± 0.13
AATTTACACGTACGTGTACACACAAAAATATGTTTT [CACACA_site8242] | 11.8 ± 1
TATGGAACACACCTTAATATGTGATAAAATATGATA [GTGCAC_negctrl_site718] | 10 ± 0.2
ACATATTAATTATAAAGTACATATATATATATATAT [XGTACX_site4540] | 11.3 ± 0.79
CATATGTAGGGAACAATATAATATGCTTTGAATATG [GTGCAC_negctrl_site524] | 10.2 ± 0.14
